# PKA-R1A activ: activates the PKA-R1A holoenzyme complex | P00514+P68181 | activation, % at 11.4 µM | PKA-R1A dissociation, Cy5-IP20 fluorescence polarization; scaled: DMSO 0%, 113 µM cGMP 100% | 0.083% of 340,000 active;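 active = percent activation above the mean of all tested compounds plus 3 SD, cut at about 19% in these data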;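 also: higher means more PKAc released from R1A so a rise in polarization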
# pPAFAH FP inh: inhibitors of human plasma PAF acetylhydrolase (pPAFAH); AID 463082; inhibition, % at 3.39 µM; Q13093; recombinant pPAFAH, FP-rhodamine probe fluorescence polarization; 1.5% of 330,000 active;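 active = inhibition above the mean inhibition across the screen plus 3 SD, cut at about 25% in these data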;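 also: inhibitors block binding of the rhodamine activity-based probe so polarization drops; 0% = enzyme with DMSO and 100% = wells lacking pPAFAH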
# PAFAH1B3 FP inh: PAFAH1B3 (human) inhibition | recombinant PAFAH1B3, FP-rhodamine probe, fluorescence polarization | 0.28% of 340,000 active | inhibition, % at 3.39 µM;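 active = inhibition above the screen-wide average of all tested compounds plus 3 SD, cut at about 25% in these data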;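 also: 0% = enzyme with DMSO only and 100% = wells lacking PAFAH1B3 protein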
# Target sequence (Q15102 whole entry, looked up): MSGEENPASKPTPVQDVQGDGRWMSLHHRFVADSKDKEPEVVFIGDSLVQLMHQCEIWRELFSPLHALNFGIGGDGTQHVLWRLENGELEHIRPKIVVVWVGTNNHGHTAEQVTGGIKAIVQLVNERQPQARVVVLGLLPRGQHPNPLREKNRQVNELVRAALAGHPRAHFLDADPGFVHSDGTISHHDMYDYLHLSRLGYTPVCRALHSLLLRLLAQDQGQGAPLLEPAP
# PAFAH1B2 FP inh: PAFAH1B2 (human) inhibition | inhibition, % at 3.39 µM | 1.2% of 340,000 active | recombinant PAFAH1B2, FP-rhodamine activity probe, fluorescence polarization | P68402;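 active = inhibition above the mean of all tested compounds plus 3 SD, cut at about 24% in these data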;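 also: 0% = enzyme with DMSO and 100% = wells lacking PAFAH1B2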
# Target sequence (P68402 whole entry, looked up): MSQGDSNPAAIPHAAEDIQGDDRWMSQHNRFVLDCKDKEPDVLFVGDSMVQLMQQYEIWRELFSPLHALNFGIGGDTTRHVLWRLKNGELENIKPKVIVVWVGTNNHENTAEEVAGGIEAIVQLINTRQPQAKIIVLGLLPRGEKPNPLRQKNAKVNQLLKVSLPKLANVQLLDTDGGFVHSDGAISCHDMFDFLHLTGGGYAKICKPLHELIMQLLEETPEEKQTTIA
# PAFAH2 inh: inhibitors of human PAFAH2. Q99487. inhibition, % at 3.39 µM. 0.99% of 340,000 active. AID 492956. recombinant PAFAH2, FP-rhodamine activity probe, fluorescence polarization;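 active = inhibition above the mean over all tested compounds plus 3 SD, cut at about 30% in these data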;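 also: inhibitors block probe labeling of enzyme so polarization drops; 0% = enzyme with DMSO and 100% = wells lacking PAFAH2 protein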
# PKA-R2B act: activators of human PKA-R2B complex | PKA-R2B holoenzyme dissociation, Cy5-IP20 fluorescence polarization; R2B truncated from residue 108, S112A mutant; 0% DMSO only, 100% 113 µM cGMP | 0.079% of 340,000 active | activation, % at 11.4 µM;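 active = activation above a cutoff set at the mean over all compounds plus 3 SD, cut at about 18% in these data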;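 also: higher means more holoenzyme dissociation and a rise in polarization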
# pPAFAH confirm: pPAFAH (human) inhibition, confirmed. shares compounds with pPAFAH FP inh. recombinant pPAFAH, FP-Rh probe fluorescence polarization. inhibition, % at 3.39 µM. 72% of 2,300 active;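 active = mean inhibition of the triplicate above the hit cutoff set for the earlier primary screen, cut at about 25% in these data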;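 also: 0% = enzyme with DMSO and 100% = wells lacking pPAFAH enzyme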
# Starred values were filed as active, the others as inactive; · = not tested or not shown; ! = not active in a repeat. Most compounds without a hit are left out; they make up all but 2.6% or so of the library.
SMILES,PKA-R1A activ,pPAFAH FP inh,PAFAH1B3 FP inh,PAFAH1B2 FP inh,PAFAH2 inh,PKA-R2B act,pPAFAH confirm
O=c1cc(CSc2ccc(Cl)cc2)[nH]c2[nH]n(-c3ccccc3)c(=O)c12,-2,43*,6,45*,33*,-10,27*
O=C(N/N=C/c1ccc(O)c(O)c1)c1ccc(CSc2cccc3cccnc23)cc1,-3,69*,17,10,24,1,86*
CCCC(=O)NCc1nc2ccccc2n1CC(=O)c1ccccc1,4,0,3,2,1,-3,·
CCOC(=O)c1cc(C#N)c(SCC(N)=O)[nH]c1=O,-16,51*,19,5,9,-2,1
Nc1nc(SCc2ccccc2)n[nH]1,1,47*,-4,2,0,5,1
Cc1cc(O)ccc1N=Cc1c(C(F)(F)F)[nH][nH]c1=O,-1,74*,21,16,27,4,10
Cc1ccc(N=C2NC(=O)/C(=C/C=C/c3ccco3)S2)cc1,6,68*,13,0,21,9,33*
Cc1cc(S(=O)(=O)NCc2ccccc2)ccc1OCC(=O)N1CCCC1,-11,10,8,3,-4,-4,·
O=[N+]([O-])c1ccc(Cl)c2c1C1C=CCC1C(c1ccccn1)N2 (configuration not stated),-2,37*,25,9,27,2,7
CCOC(=O)Cc1csc(SCC(=O)Nc2sc3c(c2C(N)=O)CCC3)n1,-5,37*,20,7,19,-3,19
Nc1ccc(O)c2c1C(=O)c1ccccc1C2=O,-10,83*,44*,55*,82*,-7,46*
S=c1[nH]nc(-c2cc3c(s2)-c2ccccc2CC3)o1,5,38*,7,7,21,5,62*
COc1ccc(Cl)cc1NC(=O)COC(=O)/C=C/c1c(C)nn(C2CCS(=O)(=O)C2)c1Cl (configuration not stated),12,14,-3,1,1,-7,·
CCOC(=O)c1ccc(NS(=O)(=O)c2ccc(-c3coc(C)n3)cc2)cc1,-12,2,3,0,-6,-8,·
CCN(CC)CCN(C(=O)c1ccc2c(c1)CCCC2)c1nc2c(C)cccc2s1,0,0,2,2,3,-5,·
C=C1CCN([C@@H](Cc2ccccc2)C(=O)NC2CCN(Cc3ccccc3)CC2)S(=O)(=O)c2ccccc21,7,-4,-2,8,4,0,·
N#CC1=C(N)Oc2n[nH]c(-c3cccs3)c2C1c1ccsc1 (configuration not stated),5,38*,8,10,10,5,6
CCCC(=O)Nc1nc(C)c(-c2csc(Nc3ccccc3OC)n2)s1,13,22,12,3,2,7,·
Cn1c(CCN2CCN(c3ccccn3)CC2)nc2cc(NS(=O)(=O)c3ccc(Cl)cc3)ccc21,12,14,0,26*,1,2,·
CC(NC(=O)c1ccccc1Br)C1CC2CCC1C2 (configuration not stated),·,3,·,·,·,·,·
CCCCn1c(NC(=O)c2ccc(F)cc2)c(C#N)c2nc3ccccc3nc21,·,9,·,·,·,·,·
CN(/N=C/c1ccc(O)cc1O)c1nc(-c2ccccc2)cc(-c2ccccc2)n1,-3,37*,16,-2,3,3,10
CC(=O)Nc1ccc2c(c1)-c1ccc(F)cc1C2=O,10,·,-2,4,-4,-1,·
CC1=C(/C=C/C(C)=C/C=C/C(C)=C/C(=O)Nc2ccc(O)cc2)C(C)(C)CCC1,4,54*,2,8,-1,-6,53*
O=C(O)C1Nc2c(O)cc(Cl)c([N+](=O)[O-])c2C2C=CCC12 (configuration not stated),8,90*,63*,51*,77*,11,39*
SMILES,PKA-R1A activ,pPAFAH FP inh,PAFAH1B3 FP inh,PAFAH1B2 FP inh,PAFAH2 inh,PKA-R2B act,pPAFAH confirm
CCN1/C(=C/C=C/c2oc3ccc(-c4ccccc4)cc3[n+]2CC)Oc2ccc(-c3ccccc3)cc21,13,59*,19,26*,29,3,13
Cc1cccc(C2=NN(c3ccccc3)[C@@H](C(=O)N3CCOC3=O)[C@@H]2c2ccccc2)c1,0,7,11,5,0,2,·
COc1ccc(OC)c(Nc2cc(-c3ccccc3)nc(N)n2)c1,·,43*,·,·,·,·,37*
COc1cc(OC)cc(C(=O)NCCCCCCNC(=O)c2cc(OC)cc(OC)c2)c1,9,8,-2,-1,7,7,·
C/C(=N\NC(=O)c1cc(O)ccc1O)c1cccc(NC(=O)c2ccc(Cl)cc2)c1,4,46*,18,10,9,8,21
COc1ccccc1NS(=O)(=O)c1ccc(C)c(C(N)=O)c1,-8,58*,3,-2,3,-3,1
O=C1NC(c2cccc3ccccc23)Nc2ccc(Cl)cc21 (configuration not stated),-8,·,6,7,4,-2,·
COc1cccc(CNCc2ccccc2OC)c1,-10,-2,5,3,0,-4,·
CCC(CO)Oc1cc(NCc2ccc(C(F)(F)F)cc2)c2ncn(C(C)C)c2c1 (configuration not stated),-3,14,3,1,0,-8,·
O=C1CSC(=S)N1/N=C/c1ccc(O)c(O)c1O,1,67*,19,7,36*,4,64*
CCCCCCCCCCCCN1[C@@H](CC(C)=O)c2cc(C(F)(F)F)ccc2S1(=O)=O,2,5,5,5,-10,2,·
Cc1ccc(/C(O)=C2/C(=O)C(=O)N(CC(=O)O)C2c2ccc([N+](=O)[O-])cc2)cc1 (configuration not stated),-3,37*,6,7,1,-1,5
O=C(NN1CCOCC1)c1ccccc1,-4,0,5,-4,-3,3,·
O=C(COc1ccc2ccccc2c1)Nc1cccc(C(=O)Nc2ccccc2C(=O)O)c1,-6,-32,-19,-12,-44,-5,·
O=C(O)CSCC(=O)N(Cc1ccccc1)c1nc(-c2ccccc2)c(-c2ccccc2)s1,3,54*,3,23,-6,-13,54*
C[C@@H]1CN([C@H](C)CO)C(=O)c2cc(Br)cnc2O[C@@H]1CN(C)C(=O)CC1CC1,5,·,·,·,·,-9,·
O=S(=O)(c1ccc(NC(=S)NC23CC4CC(CC(C4)C2)C3)cc1)N1CCCCC1,8,·,·,·,·,-1,·
CCOc1ccc(N(C)C(=O)CCc2nnc3ccc(N4CCOCC4)nn23)cc1,-2,0,-2,-3,-4,-8,·

# High-throughput results from PubChem BioAssay.
